# Laboratory results taken from the antibiotic and cytotoxicity screens of Wong et al. (2023).
# About 1,500 (3.8%) of roughly 39,000 compounds were called active. Shown is part of a subset that was picked to be rich in actives.
# System: HSkMC (human skeletal muscle cells)
# Experiment: cytotoxicity call (relative viability < 0.9)
# Conditions: 10 µM
row,Structure (SMILES),cytotoxicity call
1,C[C@H]1CN([C@@H](C)CO)C(=O)Cc2cc(NC(=O)Nc3ccc(F)cc3)ccc2O[C@H]1CN(C)Cc1ccc(-c2ccccc2)cc1,active
2,C[C@H]1CN([C@@H](C)CO)C(=O)c2cc(C#Cc3ccccn3)cnc2O[C@@H]1CN(C)C(=O)c1cnccn1,inactive
3,C[C@@H]1CN([C@H](C)CO)C(=O)Cc2cc(NC(=O)Cn3cnnn3)ccc2O[C@@H]1CN(C)C(=O)Nc1ccc(C(F)(F)F)cc1,inactive
4,O=C(Nc1cccnc1)c1nc2ncccn2n1,inactive
5,C[C@H](CO)N1C[C@H](C)[C@@H](CN(C)C(=O)NC2CCCCC2)Oc2c(NC(=O)Nc3ccc(C(F)(F)F)cc3)cccc2C1=O,inactive
6,O=C(N[C@H](c1ccc(F)cc1)c1ccc2ccccc2n1)C1CCN(Cc2ccc3ccccc3n2)CC1,inactive
7,CC(C)NC(=O)Nc1ccc2c(c1)CC(=O)N([C@H](C)CO)C[C@@H](C)[C@H](CN(C)C(=O)Nc1ccc3c(c1)OCO3)O2,inactive
8,CC(C)NC(=O)Nc1ccc2c(c1)CC(=O)N([C@H](C)CO)C[C@@H](C)[C@@H](CN(C)Cc1ccc(Oc3ccccc3)cc1)O2,active
9,C[C@@H]1CCCCO[C@@H](CN(C)S(=O)(=O)c2ccccc2)[C@H](C)CN([C@H](C)CO)C(=O)c2cc(NC(=O)NC3CCCCC3)ccc2O1,inactive
10,COc1ccc([Si](C)(C)[C@@H]2[C@@H](CC(=O)N3Cc4ccccc4C[C@H]3CO)O[C@]3(C(=O)N(C)c4c(Br)cc(C)cc43)[C@H]2C)cc1,active
11,C[C@H]1CN([C@@H](C)CO)C(=O)c2cc(NS(=O)(=O)c3ccccc3)ccc2O[C@@H]1CN(C)Cc1ccc(-c2ccccc2)cc1,inactive
12,COc1cccc(S(=O)(=O)N[C@H]2CC[C@H](CCn3cc(-c4ccccc4OC)nn3)O[C@H]2CO)c1,inactive
13,C[C@@H]1CCCCO[C@@H](CN(C)C(=O)NC2CCCCC2)[C@H](C)CN([C@@H](C)CO)C(=O)c2cc(NS(=O)(=O)c3ccc(F)cc3)ccc2O1,inactive
14,Cc1noc(C)c1NC(=O)Nc1cccc2c1O[C@@H](CN(C)Cc1ccc(Oc3ccccc3)cc1)[C@@H](C)CN([C@@H](C)CO)C2=O,inactive
15,C[C@@H]1CCCCO[C@H](CN(C)Cc2ccc(C(F)(F)F)cc2)[C@H](C)CN([C@H](C)CO)C(=O)c2cc(NC(=O)Nc3ccc(C(F)(F)F)cc3)ccc2O1,active
16,C[C@@H]1CN([C@H](C)CO)C(=O)c2cc(NS(=O)(=O)c3ccccc3)ccc2O[C@@H]1CN(C)Cc1ccc(Oc2ccccc2)cc1,active
17,C[C@H]1CN([C@@H](C)CO)C(=O)c2cccc(NC(=O)Nc3ccc4c(c3)OCO4)c2O[C@@H]1CN(C)Cc1ccc(C(F)(F)F)cc1,inactive

row,Structure (SMILES),cytotoxicity call
1,COc1cc2nccc(Oc3ccc(NC(=O)c4cn(C(C)C)c(=O)n(-c5ccc(F)cc5)c4=O)cc3F)c2cc1OC,active
2,COc1ccc(S(=O)(=O)N(C)C[C@@H]2Oc3ccc(NC(=O)Nc4c(C)noc4C)cc3CC(=O)N([C@@H](C)CO)C[C@H]2C)cc1,inactive
3,Cc1cc(O)c(C(C)C)cc1Cl,inactive
4,Cc1ccc(S(=O)(=O)Nc2ccc3c(c2)C(=O)N([C@@H](C)CO)C[C@H](C)[C@@H](CN(C)C(=O)Nc2c(C)noc2C)OCCCC[C@@H](C)O3)cc1,inactive
5,C[C@H]1CN([C@@H](C)CO)C(=O)c2cccc(NC(=O)Nc3ccc4c(c3)OCO4)c2O[C@@H]1CN(C)Cc1ccc(Cl)c(Cl)c1,inactive
6,COc1cc([C@@H]2c3cc4c(cc3[C@@H](O[C@@H]3O[C@@H]5CO[C@@H](C)O[C@H]5[C@H](O)[C@H]3O)[C@@H]3COC(=O)[C@@H]23)OCO4)cc(OC)c1O,inactive
7,O=C(C1=C[C@@H](c2ccc3c(c2)OCO3)C[C@@H](OCCCCO)O1)N1CCN(Cc2ccc3c(c2)OCO3)CC1,inactive
8,C[C@H](O)[C@H](O)[C@@H](O)[C@@H](O)/C=N/NC(=O)CCCCC(=O)NO,inactive
9,COCC(=O)N1CC(C)(C)c2cc(-c3csc(NC(=O)c4ccc(F)c(OC(F)(F)F)c4)n3)ccc21,inactive
10,COc1ccc(CN(C)C[C@H]2Oc3ccc(NC(=O)Nc4ccc(C(F)(F)F)cc4)cc3C(=O)N([C@@H](C)CO)C[C@@H]2C)cc1,active
11,COc1ccc(CN(C)C[C@@H]2OCCCC[C@@H](C)Oc3ccc(NC(=O)c4ccccc4)cc3C(=O)N([C@H](C)CO)C[C@@H]2C)cc1,inactive
12,Cc1ccc(S(=O)(=O)N(C)C[C@@H]2Oc3ccc(NC(=O)Nc4ccc(C(F)(F)F)cc4)cc3C(=O)N([C@H](C)CO)C[C@H]2C)cc1,inactive
13,C[C@@H]1CN([C@@H](C)CO)C(=O)c2cc(NC(=O)Nc3ccc4c(c3)OCO4)ccc2O[C@H]1CN(C)Cc1ccc(Cl)c(Cl)c1,inactive
14,Cc1noc(C)c1S(=O)(=O)Nc1ccc2c(c1)C(=O)N([C@H](C)CO)C[C@H](C)[C@@H](CN(C)C(=O)Nc1ccc(F)cc1)OCCCC[C@H](C)O2,inactive
15,C[C@H](CO)N1C[C@H](C)[C@@H](CN(C)Cc2ccc(C(F)(F)F)cc2)Oc2ccc(NC(=O)Nc3ccc(F)cc3)cc2C1=O,active
16,CC(C)NC(=O)N(C)C[C@H]1Oc2ccc(NC(=O)c3ccncc3)cc2CC(=O)N([C@H](C)CO)C[C@H]1C,inactive
